{"source": "PubChem BioAssay (NCI)", "note": "Compounds without any hit were thinned out: in the full panel of roughly 83,000, 20% have a hit.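 Testing used 96-well plates and a 48-hour single-concentration exposure. Example: -40 means 40% of the starting cells died.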 Calls of active or inactive are those of the source. The calls were made as follows: active = growth percent below 10; inactive = the rest."}
{"tested_on": "HL-60(TB) leukemia", "assay": "NCI-60 one-dose screen, 48 h (100 = growth as untreated, 0 = no growth, -100 = all killed)", "details": "10 µM unless noted"}
{"compound": "C#C[C@]1(O)CC[C@H]2[C@@H]3CC=C4c5sc(NCc6ccccc6)nc5CC[C@]4(C)[C@H]3CC[C@@]21C", "growth": "24% (inactive)"}
{"compound": "CN(C)c1ccc(/C=N/Nc2nc(N/N=C/c3ccc(N(C)C)cc3)nc(N3CCCCC3)n2)cc1", "growth": "-38% (active)"}
{"compound": "CSc1nccc(-c2c(-c3ccc(F)c(OCc4ccc(F)cc4)c3)nc3sccn23)n1", "growth": "78% (inactive)"}
{"compound": "Cc1ccc(/C=C/c2nn3c(-c4ccco4)nnc3s2)cc1C", "growth": "91.4% (inactive)"}
{"compound": "Cc1csc(/N=C(N)/N=C(\\N)c2cccnc2)n1", "growth": "65.9% (inactive)"}
